Laboratory results: PubChem BioAssay AID504834 (National Center for Advancing Translational Sciences (NCATS), 2011)
In all, about 320,000 compounds went through this assay and about 22,000 (6.9%) were called active. Another 27% or so got no clear call; they are omitted. Calls follow the shape of the dose curve; as a rule, active = well fitted inhibition curve with a large enough effect; inconclusive = small, poorly fitted or top-dose-only effect, or another doubt; inactive = no such curve, though single readings can be large or run the other way. Only a selection was taken, and actives are over-represented in it overall.

Test: Primary qHTS for delayed death inhibitors of the malarial parasite plastid, 96 hour incubation
Settings: P. falciparum luciferase reporter growth; series mostly up to 28.7 µM; activity change, negative = inhibition: at the top concentration
In short: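 Plates of compound plus infected erythrocytes (2% hematocrit, 0.05% parasitemia final) incubate 96 hours, 37 C, 5% CO2. Detection reagent added; reduced luminescence from the parasites' luciferase reporter flags inhibition.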
% is scaled to controls: 0 for no effect and ±100 for the full control effect; potency is read from the fitted curve at half-maximal effect.

Row | Structure (SMILES) | activity change, negative = inhibition | Potency
1 | COC(=O)/C(NC(C)=O)=C(\C)c1ccc(Cl)cc1 | 15.3% (inactive) | –
2 | N#Cc1c(-c2ccccc2)c(-c2ccccc2)n[nH]c1=O | 40.2% (inactive) | –
3 | COc1ccccc1N1CCN(S(=O)(=O)c2ccc3c(c2)NC(=O)CS3)CC1 | – | 11.7 µM (active)
4 | Cc1cc(C)c(-c2csc(NC(=O)CCCc3nc4ccccc4c(=O)[nH]3)n2)c(C)c1 | – | 0.329 µM (active)
5 | O=C(CSc1ncccn1)N1CCCC1 | 0.0556% (inactive) | –
6 | CCC(=O)NCc1cc(-c2nn(C)c(=O)c3ccccc23)ccc1OC | 28.6% (inactive) | –
7 | CCN1CCN(C(c2cccnc2)c2cc(Cl)c3cccnc3c2O)CC1 (configuration not stated) | – | 10.4 µM (active)
8 | CCC1CCC2(CC1)NC(=O)N(CC(=O)Nc1ccc(OC)cc1)C2=O (configuration not stated) | 29.4% (inactive) | –
9 | CN(CC(=O)NCCN1CCOCC1)S(=O)(=O)c1ccc(F)cc1 | 20.1% (inactive) | –
10 | COc1cccc(-c2nc(CS(=O)(=O)CC(=O)NCCc3ccc(OC)c(OC)c3)c(C)o2)c1 | 20.7% (inactive) | –
11 | COc1ccccc1-c1nnc(SCC(=O)Nc2cc(C)on2)o1 | – | 13.1 µM (active)
12 | CC(=O)c1c(N2CCOCC2)nc(=S)n(-c2cc(C)ccc2C)c1C | 0.824% (inactive) | –
13 | COc1cccc(NC(=O)COC(=O)/C=C/c2ccco2)c1 | -5.91% (inactive) | –
14 | CC1CCN(S(=O)(=O)c2ccc3c(ccn3CC(=O)O)c2)CC1 | -20.2% (inactive) | –
15 | CCCc1cc(=O)oc2c(C)c(OCC(=O)Nc3ccccn3)ccc12 | -40.6% (inactive) | –
16 | O=C(Cc1ccccc1)Nc1cccc(NC(=O)c2ccccc2)c1 | 127% (inactive) | –
17 | CCOc1ccc(C(=O)Nc2cc(Cl)ccc2-n2cncn2)cc1OC | -2.8% (inactive) | –
18 | Cc1cc(C)cc(N(CC(=O)NC2CCCC2)C(=O)CCC(=O)Nc2nccs2)c1 | 22.4% (inactive) | –
19 | Cc1ccc(OCCNC(=O)CN2C(=O)NC3(CCCC3)C2=O)cc1 | 5.65% (inactive) | –
20 | Cn1c(=O)c2c(ncn2CCc2ccccc2)n(C)c1=O | 33.2% (inactive) | –
21 | O=C1NC(=O)C(CCc2ccccn2)(Cc2cccc(Cl)c2Cl)C(=O)N1c1ccc(Br)cc1 (configuration not stated) | 30.6% (inactive) | –
22 | CCOC(=O)c1cccc(NC(=O)CN2C(=O)C3CC=CCC3C2=O)c1 (configuration not stated) | -20.6% (inactive) | –
23 | COc1cc2c(cc1OC)CC(=O)N(CCCN(C)C[C@H]1Cc3cc(OC)c(OC)cc31)CC2 | 15.7% (inactive) | –
24 | O=C(NCCCN1CCOCC1)c1ccccc1NS(=O)(=O)c1ccc(F)cc1 | 26.6% (inactive) | –
25 | N/C(=N\OC(=O)/C=C/c1ccccc1)c1ccc(Br)cc1 | 4.24% (inactive) | –
26 | COc1ccc(N2C(=O)CCC(C(=O)N(C)C3CCCCC3)C2c2ccc(OC)c(OC)c2)cc1 (configuration not stated) | -2.32% (inactive) | –

Row | Structure (SMILES) | activity change, negative = inhibition | Potency
27 | CC(=O)Nc1ccc(NC(=S)NC(=O)/C=C/c2ccccc2)cc1 | 8.73% (inactive) | –
28 | COc1ccc(C(=O)C2CCCN(Cc3ccc4nonc4c3)C2)c(C)c1 (configuration not stated) | 3.69% (inactive) | –
29 | COc1ccc(C(=O)NC(=S)Nc2ccc(N3CCCC3)cc2)cc1OC | -18.8% (inactive) | –
30 | Cc1cccn2c(=O)c3cc(C(=O)NCCN4CCOCC4)c(=N)n(Cc4cccnc4)c3nc12 | – | 7.38 µM (active)
31 | O=C1COc2ccc(NC(=O)N3CCN(c4ccc(F)cc4)CC3)cc2N1 | 0% (inactive) | –
32 | COc1ccc(CNC(=O)COc2cccnc2[N+](=O)[O-])cc1 | 27.4% (inactive) | –
33 | O=C(Nc1ccccc1)N(Cc1cccnc1)Cc1ccco1 | -7.92% (inactive) | –
34 | CC(OC(=O)/C=C/c1ccccc1)C(=O)Nc1ccc(C(N)=O)cc1 (configuration not stated) | -9.65% (inactive) | –
35 | O=C(Cn1nnc2ccccc2c1=O)NCc1ccc(Cl)cc1 | 81.2% (inactive) | –
36 | COc1ccccc1N1CCN(C(=O)Cn2nnc(-c3cccs3)n2)CC1 | 3.57% (inactive) | –
37 | COc1ccc(C)cc1S(=O)(=O)N(CC(=O)Nc1cccc([N+](=O)[O-])c1)c1ccc(C)cc1 | – | 11.7 µM (active)
38 | Brc1ccc(C2CC(c3ccccc3)=Nc3ccccc3N2)cc1 (configuration not stated) | -26% (inactive) | –
39 | CCOC(=O)N1CCN(C(=O)c2ccc(CN(c3ccc(C)c(C)c3)S(C)(=O)=O)cc2)CC1 | -3.85% (inactive) | –
40 | CC(OC(=O)CCCOc1ccccc1)C(=O)Nc1ccc(Cl)cn1 (configuration not stated) | 0.813% (inactive) | –
41 | N=c1c2c3c(sc2ncn1N)CCCC3 | -21.6% (inactive) | –
42 | CCOC(=O)N1CCC(NC(=O)CCc2ccccc2)CC1 | 0% (inactive) | –
43 | Cc1ccc(N2C(=O)NC(=O)C(CCc3ccncc3)(Cc3cccc(Cl)c3Cl)C2=O)cc1 (configuration not stated) | – | 11.7 µM (active)
44 | O=C1/C(=C/c2cccs2)SC(=S)N1C1CCS(=O)(=O)C1 (configuration not stated) | -41.9% (inactive) | –
45 | O=C1c2ccccc2C(=O)N1c1cccc2ccccc12 | 10.7% (inactive) | –
46 | O=C(COC(=O)Cn1[nH]c(=O)c2ccccc2c1=O)Nc1ncc(Cl)cc1Cl | 25.8% (inactive) | –
47 | CC(=O)Nc1cccc(NC(=O)CSc2nccn2Cc2ccc(F)cc2)c1 | 0% (inactive) | –
48 | COc1ccc(-c2nn(-c3ccccc3)cc2/C=C2/SC(=S)N(CCCC(=O)O)C2=O)c(C)c1 | 0% (inactive) | –
49 | COc1cccc(C2Nc3cccc4cccc(c34)N2)c1 | – | 7.38 µM (active)
50 | COc1ccc(C2=NOC(C(=O)NCc3ccco3)C2)cc1OC (configuration not stated) | -4.01% (inactive) | –
51 | CCCCOc1ccc(CSC(=N)N)cc1[N+](=O)[O-] | – | 2.33 µM (active)
52 | O=C(NCc1ccccc1Cl)C1CCN(c2ncnc3c2nc2n3CCCCC2)CC1 | 17.6% (inactive) | –
